Broadly, the inhibition is the drop in the measured response relative to a control, in per cent.

Molecules are shown by their SMILES. The campaign covered roughly 340,000 compounds. About 3,400 (1%) were called active. What follows is part of a selection rich in actives, with near analogues and random picks from the rest. Values without a mark were called inactive.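 The calls were made as follows: active = inhibition above the mean over all tested compounds plus 3 SD (cut at about 4.2% in these data); inactive = the rest.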

The target of the test is Nuclear receptor subfamily 0 group B member 1 (Homo sapiens) (UniProt P51843). The test can be described thus: relief of DAX1 transcriptional repression – cell-based, HEK293, Gal4-DAX1, luciferase luminescence, primary screen (AID 504766).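 Also: 0% = DAX1-transfected cells with DMSO and 100% = empty-vector control cells with DMSO; inhibition shows as a rise in luminescence from relieved DAX1 repression.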 As to conditions: HEK293 Gal4-DAX1 luciferase reporter, at 6.75 µM, hits give high values. In general terms: Reporter assays use an easily measured gene product as a stand-in for the process of interest.
Nuclear receptor subfamily 0 group B member 1 (Homo sapiens), sequence (P51843 207-470 limits assumed): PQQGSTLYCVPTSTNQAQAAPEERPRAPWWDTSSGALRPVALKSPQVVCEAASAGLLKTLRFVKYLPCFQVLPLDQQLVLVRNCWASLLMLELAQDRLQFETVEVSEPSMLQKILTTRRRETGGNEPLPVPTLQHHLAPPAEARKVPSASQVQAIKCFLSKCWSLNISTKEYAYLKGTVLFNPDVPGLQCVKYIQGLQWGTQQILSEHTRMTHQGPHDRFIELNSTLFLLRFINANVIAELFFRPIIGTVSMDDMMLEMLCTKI
Regarding `CC1C(=O)OC2CCN3CC=C(COC(=O)C(C)(O)C1(C)O)C23` (stereo not given), the inhibition was 6.45% (active). The figure for `CN(C)c1nc(N(C)C)nc(N(C#N)CCCl)n1` is -0.78%.

As for `N=c1ccccn1Cc1ccccc1`, the inhibition is 4.71% (active). The result for `CC(=CCOc1ccc2ccc(=O)oc2c1)C1=CC(=O)C(C)(C)O1` reads -1.41%; that for `CN1CCc2cc3c(cc2[C@H]1[C@@H]1OC(=O)c2c1ccc1c2OCO1)OCO3`, 1.17%; that for `COC(=O)C1=C(c2cccc(OCc3ccccc3)c2)C[C@@H]2CC[C@H]1N2C(=O)NCc1ccc(Br)cc1`, -1.05%.

As for `CN(C)CC1CCCCC1OC(=O)c1ccc(Cl)c(Cl)c1` (stereo not given), the inhibition was 1.17%. Turning to `COc1cc2nc(N3CCN(C(=O)[C@@H]4CCCO4)CC3)nc(N)c2cc1OC`, the inhibition is -1.49%. The figure for `O=C1NC(=O)C(CCOc2ccccc2)(CCc2ccccc2)C(=O)N1` is -0.23%; for `O=C(c1cc(S(=O)(=O)N2CCOCC2)ccc1F)N1CCC2(CC1)OCCO2` it is 0.34%; for `Cc1nc2ccccn2c1P(=S)(N1CCCCC1)N1CCCCC1` it is -0.88%. The result for `Fc1ccc(C2N3CCCN23)cc1` (stereo not given) reads 6.8% (active). The figure for `O=C(c1cc(-c2ccncc2)nc2ccccc12)N1CCC2(CC1)OCCO2` is 1.03%; for `COC(=O)C1=C(c2ccc3ccccc3c2)C[C@@H]2CC[C@H]1N2C(=O)NCCO` it is -0.02%; for `CC(=O)OC1C2(CC3N4C(=O)C5(CO)SSC4(CC31O)C(=O)N5C)OC(C)C(C)(C)C2=O` (stereo not given) it is -6.61%. Turning to `O=C(c1ccccc1[N+](=O)[O-])N1CCC2(CC1)OCCO2`, the inhibition was 5.98% (active).

With `COc1ccc(-c2nn(CCC#N)cc2C(=O)O)cc1`, the inhibition was 0.78%. The result for `CC(C(=O)Nc1ccc(Cl)cc1Cl)N1CC=C(c2ccccc2)CC1` (stereo not given) reads 0.95%; that for `CCC(C)n1c(O)c(/C=N/Nc2nc3c(c(=O)n(C)c(=O)n3C)n2C)c(=O)[nH]c1=S` (stereo not given), 4.71% (active).

For `O=C(NCC1=C(c2ccc3ccccc3c2)C[C@@H]2CC[C@H]1N2Cc1ccco1)c1cccs1`, the inhibition was 0.9%. The result for `O=C(CCC(=O)N1C[C@H]2C[C@@H](C1)c1cccc(=O)n1C2)NCc1ccccc1C(F)(F)F` reads 0.36%; that for `CNCC(O)c1cc(F)c(OCc2ccccc2)c(OCc2ccccc2)c1F` (stereo not given), -0.1%. The figure for `CCC(=NCc1ccco1)c1c(O)n(Cc2ccccc2)c(=O)[nH]c1=O` is -0.6%; for `Cc1cccc(NC(=O)N2CC3CC(C2)c2cccc(=O)n2C3)c1` (stereo not given) it is -0.11%; for `C[C@]12CC[C@H](O)CC1=C([N+](=O)[O-])CC1C2CC[C@@]2(C)C1CC[C@@H]2O` (stereo not given in full) it is 0.51%. Take `C=Cn1ccnc1P(=S)(c1cc(N(CC)CC)ns1)c1nccn1C=C`: the inhibition was 0.78%. The figure for `O=C(N/N=C/c1c(O)n(Cc2ccccc2)c(=O)[nH]c1=O)c1ccccc1` is 0.57%; for `Cc1ccc(OC(=O)N(C)C[C@@H]2OCc3cnnn3CCCC(=O)N([C@H](C)CO)C[C@@H]2C)cc1` it is 1.2%; for `CC/C(=N\NC(=O)c1ccccc1O)c1c(O)n(Cc2ccccc2)c(=O)[nH]c1=O` it is 4.6% (active). The figure for `COC(=O)C1=C(c2ccc(F)cc2F)C[C@@H]2CC[C@H]1N2C(=O)NC1CC1` is 1.3%.
